Reference: PubChem BioAssay (Tox21)
Several values for one entry are separate records, joined by “and”; a condition that tells them apart may be missing. Equal entries are not always repeated. Values without a mark were called inactive. Inconclusive results are not listed. Where a call stands in place of a potency, no number is given. Activity calls are given as the source filed them. Unless noted, calls come from the whole dose curve; as a rule, active = well fitted curve in the direction sought with a large enough effect in the repeat runs; inconclusive = weak or mixed curves; inactive = no such curve, though single readings can be large; an effect the other way counts as inactive or inconclusive.

What was measured:
[1] = qHTS assay to test for compound auto fluorescence at 535 nm (green) in HEK293 cells (AID 720680)
[2] = qHTS assay to test for compound auto fluorescence at 460 nm (blue) in HEK293 cell free culture (AID 720681)
Method in brief: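 Blue fluorescence (Ex 405/Em 460 nm, triamterene-equivalent) was read immediately after pin transfer of compound or DMSO into medium (DMEM, 10% FBS) without cells.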

[3] = qHTS assay to test for compound auto fluorescence at 535 nm (green) in HEK293 cell free culture (AID 720682)
Method in brief: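 Cell-free medium (DMEM, 10% FBS) receives compound or DMSO by pintool. Plate read directly at Ex 485/Em 535 nm. Signal converted to fluorescein equivalency.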

[4] = qHTS assay to test for compound auto fluorescence at 590 nm (red) in HEK293 cell free culture (AID 720683)
Method in brief: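 Red-channel autofluorescence of compounds in culture medium (DMEM, 10% FBS), no cells, measured at 540/590 nm. Rose Bengal sodium is the reference fluorophore for equivalence.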

[5] = qHTS assay to test for compound auto fluorescence at 590 nm (red) in HepG2 cell free culture (AID 720684)
Method in brief: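 No cells present: MEM + 10% FBS only. Compound pinned in, red label read (540/590 nm). Activity = fluorescence equivalent to Rose Bengal sodium.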

[6] = qHTS assay to test for compound auto fluorescence at 460 nm (blue) in HepG2 cell free culture (AID 720685)
Method in brief: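 Cell-free plates of MEM plus 10% FBS received 23 nL compound or DMSO vehicle; blue-channel (405/460 nm) intensity scored against triamterene as reference fluorophore.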

[7] = qHTS assay to test for compound auto fluorescence at 535 nm (green) in HepG2 cell free culture (AID 720686)
[8] = qHTS assay to test for compound auto fluorescence at 460 nm (blue) in HepG2 cells (AID 720687)
Method in brief: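 Blue-channel autofluorescence (Ex/Em 405/460 nm, triamterene-equivalent) was measured after 1 hr compound exposure at 37 C, 5% CO2. Cells were HepG2, plated overnight at 37 C in MEM plus 10% FBS.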

[9] = biological target: Glucocorticoid receptor (Homo sapiens) (UniProt P04150); assay: qHTS assay to identify small molecule agonists of the glucocorticoid receptor (GR) signaling pathway (AID 720691; active = well fitted activation curve with a large enough effect in the signal ratio in the repeat runs, not every such curve was filed as active; the % refers to the signal ratio)
Glucocorticoid receptor (Homo sapiens), sequence (P04150 whole entry, looked up): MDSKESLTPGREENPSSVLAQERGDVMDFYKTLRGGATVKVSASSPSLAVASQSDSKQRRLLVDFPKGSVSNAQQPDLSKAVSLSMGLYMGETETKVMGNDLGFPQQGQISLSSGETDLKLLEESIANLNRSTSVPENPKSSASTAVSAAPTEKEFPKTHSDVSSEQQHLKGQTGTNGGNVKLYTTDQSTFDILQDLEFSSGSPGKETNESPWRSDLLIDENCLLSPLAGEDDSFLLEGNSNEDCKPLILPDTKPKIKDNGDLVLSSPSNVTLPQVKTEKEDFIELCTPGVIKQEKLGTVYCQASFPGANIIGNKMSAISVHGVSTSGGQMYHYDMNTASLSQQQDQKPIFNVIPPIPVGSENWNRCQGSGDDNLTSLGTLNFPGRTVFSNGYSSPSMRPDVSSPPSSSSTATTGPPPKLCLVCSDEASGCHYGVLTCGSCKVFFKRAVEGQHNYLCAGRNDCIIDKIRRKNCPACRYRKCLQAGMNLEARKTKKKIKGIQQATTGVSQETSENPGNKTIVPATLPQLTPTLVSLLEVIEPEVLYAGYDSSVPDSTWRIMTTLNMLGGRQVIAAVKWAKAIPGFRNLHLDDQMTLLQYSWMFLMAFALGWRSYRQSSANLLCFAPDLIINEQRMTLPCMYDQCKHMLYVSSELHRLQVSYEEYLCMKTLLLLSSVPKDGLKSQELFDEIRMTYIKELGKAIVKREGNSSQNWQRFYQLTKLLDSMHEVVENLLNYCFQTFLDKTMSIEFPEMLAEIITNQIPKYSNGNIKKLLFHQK
Method in brief: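 Cells: GR-bla HeLa, endogenous GR with stably integrated GRE-beta-lactamase reporter. Treatment 18 h, 37 C, compounds delivered in DMSO. Detection via LiveBLAzer B/G FRET substrate, 2 h RT, fluorescence intensity.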

[10] = biological target: Glucocorticoid receptor (Homo sapiens) (UniProt P04150); assay: qHTS assay to identify small molecule antagonists of the glucocorticoid receptor (GR) signaling pathway (AID 720692; active = well fitted inhibition curve with a large enough effect in the signal ratio in the repeat runs, not every such curve was filed as active; the % refers to the signal ratio)
Method in brief: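 Quantitative HTS in antagonist format: HeLa cells expressing endogenous GR and a stably integrated GRE-bla reporter, stimulated with 5 nM dexamethasone (final) alongside test compounds for 18 h.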

[11] = qHTS assay to identify small molecule antagonists of the glucocorticoid receptor (GR) signaling pathway - cell viability counter screen (AID 720693); note: nearly all actives have a fitted effect of over 55% in size
[12] = qHTS assay to identify small molecule antagonists of the androgen receptor (AR) signaling pathway - cell viability counter screen (AID 743033; note: nearly all actives have a fitted effect of over 45% in size)
[13] = biological target: Androgen receptor (Homo sapiens) (UniProt P10275); assay: qHTS assay to identify small molecule antagonists of the androgen receptor (AR) signaling pathway (AID 743035; active = well fitted inhibition curve with a large enough effect in the signal ratio in the repeat runs, not every such curve was filed as active; the % refers to the signal ratio)
Androgen receptor (Homo sapiens), sequence (P10275 whole entry, looked up): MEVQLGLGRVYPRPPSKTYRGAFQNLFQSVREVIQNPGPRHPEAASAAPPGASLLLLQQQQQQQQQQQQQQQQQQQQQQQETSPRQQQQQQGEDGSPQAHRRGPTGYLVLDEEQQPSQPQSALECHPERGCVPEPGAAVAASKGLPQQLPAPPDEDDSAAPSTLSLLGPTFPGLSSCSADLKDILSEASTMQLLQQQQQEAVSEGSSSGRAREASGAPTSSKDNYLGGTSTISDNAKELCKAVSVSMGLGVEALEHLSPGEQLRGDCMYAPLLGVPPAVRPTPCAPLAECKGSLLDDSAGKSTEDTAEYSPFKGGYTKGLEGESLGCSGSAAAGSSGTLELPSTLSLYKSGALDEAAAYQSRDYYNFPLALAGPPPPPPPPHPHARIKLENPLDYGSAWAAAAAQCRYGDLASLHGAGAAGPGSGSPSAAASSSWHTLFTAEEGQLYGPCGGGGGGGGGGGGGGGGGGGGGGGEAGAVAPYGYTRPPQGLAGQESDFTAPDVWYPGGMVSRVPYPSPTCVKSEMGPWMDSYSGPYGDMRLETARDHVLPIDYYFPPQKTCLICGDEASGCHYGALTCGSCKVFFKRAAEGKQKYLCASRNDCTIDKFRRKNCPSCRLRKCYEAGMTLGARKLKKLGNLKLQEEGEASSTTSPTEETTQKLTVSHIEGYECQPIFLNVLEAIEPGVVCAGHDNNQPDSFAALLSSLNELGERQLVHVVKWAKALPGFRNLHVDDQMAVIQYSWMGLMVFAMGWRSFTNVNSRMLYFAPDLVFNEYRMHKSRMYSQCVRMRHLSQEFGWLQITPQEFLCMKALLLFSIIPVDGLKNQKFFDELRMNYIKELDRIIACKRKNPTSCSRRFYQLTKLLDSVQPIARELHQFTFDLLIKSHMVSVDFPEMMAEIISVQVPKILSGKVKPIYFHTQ
Method in brief: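 Quantitative HTS of the Tox21 10K library used HEK293 AR-UAS-bla cells stimulated with R1881 alongside compound for 16 h at 37C, followed by beta-lactamase FRET detection (LiveBLAzer B/G, 2 h, RT).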

[14] = biological target: Androgen receptor (Homo sapiens) (UniProt P10275); assay: qHTS assay to identify small molecule agonists of the androgen receptor (AR) signaling pathway (AID 743036; active = well fitted activation curve with a large enough effect in the signal ratio in the repeat runs, with a control signal flat, not every such curve was filed as active; the % refers to the signal ratio)
Method in brief: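 AR-bla HEK293 cells, 2,000/well; 4 h preincubation 37C/5% CO2; compound (DMSO) 16 h at 37C; LiveBLAzer B/G FRET substrate 2 h RT; fluorescence intensity read-out.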

[15] = biological target: Androgen receptor (Homo sapiens) (UniProt P10275); assay: qHTS assay to identify small molecule agonists of the androgen receptor (AR) signaling pathway using the MDA cell line (AID 743040; note: nearly all actives have a fitted effect of over 20% in size)
Method in brief: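 Stable MMTV-luciferase reporter in MDA-kb2 cells; note the promoter carries GR as well as AR response elements. 16 h compound treatment, 37C, 0% CO2; ONE-Glo luminescence endpoint.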

[16] = qHTS assay to identify small molecule antagonists of the androgen receptor (AR) signaling pathway using the MDA cell line - cell viability counter screen (AID 743041; note: nearly all actives have a fitted effect of over 45% in size)
Method in brief: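 Using the breast carcinoma line MDA-kb2 AR-luc, test chemicals were co-incubated with R1881 for 16 h; CellTiter-Fluor reagent, added at 15.5 h, provided a fluorescence measure of live cells.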

[17] = biological target: Androgen receptor (Homo sapiens) (UniProt P10275); assay: qHTS assay to identify small molecule antagonists of the androgen receptor (AR) signaling pathway using the MDA cell line (AID 743042; note: nearly all actives have a fitted effect of over 55% in size)
Method in brief: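 Antagonist mode: compounds plus R1881 agonist added to MDA-kb2 AR-luc cells, incubated 16 h at 37C. Luciferase reporter luminescence quantified, with multiplexed CellTiter-Fluor readout for cell viability.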

[18] = qHTS assay for identifying genotoxic compounds that show differential cytotoxicity against isogenic chicken DT40 cell lines with known DNA damage response pathways - wild type cell line (AID 743012); note: nearly all actives have a fitted effect of over 60% in size; note: potency is the fitted concentration of half-maximal effect
Method in brief: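 Luminescent ATP viability signal (CellTiter-Glo, 30 min RT) recorded after wild type DT40 cells were incubated with compounds for 40 h at 37 C/5% CO2.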

[19] = qHTS assay for identifying genotoxic compounds that show differential cytotoxicity against isogenic chicken DT40 cell lines with known DNA damage response pathways - Rev3 mutant cell line (AID 743014); note: nearly all actives have a fitted effect of over 55% in size; note: potency is the fitted concentration of half-maximal effect
[20] = qHTS assay for identifying genotoxic compounds that show differential cytotoxicity against isogenic chicken DT40 cell lines with known DNA damage response pathways - Rad54/Ku70 mutant cell line (AID 743015); note: nearly all actives have a fitted effect of over 60% in size; note: potency is the fitted concentration of half-maximal effect

## N#C[C@@H]1CC(F)(F)CN1C(=O)CNC1CC2CCC(C1)N2c1ncccn1 (stereo partly specified)
[1]
  outcome: inactive
[2]
  Potency: inactive
[3]
  outcome: inactive
[4]
  outcome: inactive
[5]
  outcome: inactive
[6]
  outcome: inactive
[7]
  outcome: inactive
[8]
  outcome: inactive
[9]
  Potency: inactive
[10]
  Potency: inactive
[11]
  Potency: inactive
[12]
  Potency: inactive
[13]
  Potency: inactive
[14]
  outcome: inactive
[15]
  outcome: inactive
[16]
  Potency: inactive
[17]
  Potency: inactive

## NCCOCCOCCN
[1]
  outcome: inactive
[2]
  Potency: inactive
[3]
  outcome: inactive
[4]
  outcome: inactive
[5]
  outcome: inactive
[6]
  outcome: inactive
[7]
  outcome: inactive
[8]
  outcome: inactive
[9]
  Potency: inactive
[18]
  Potency: 24.3 µM (active)
[19]
  Potency: 24.3 µM (active)
[20]
  Potency: 24.3 µM (active)
[15]
  outcome: inactive

## CCCCCCCCCCCCSCCOCCO
[1]
  outcome: inactive
[2]
  Potency: inactive
[3]
  outcome: inactive
[4]
  outcome: inactive
[5]
  outcome: inactive
[6]
  outcome: inactive
[7]
  outcome: inactive
[8]
  outcome: inactive
[9]
  Potency: inactive
[10]
  Potency: inactive
[11]
  Potency: inactive
[20]
  Potency: inactive
[12]
  Potency: inactive
[16]
  Potency: inactive

## CNc1ccccc1
[1]
  outcome: inactive
[2]
  Potency: inactive
[3]
  outcome: inactive
[4]
  outcome: inactive
[5]
  outcome: inactive
[6]
  outcome: inactive
[7]
  outcome: inactive
[8]
  outcome: inactive
[9]
  Potency: inactive
[18]
  Potency: inactive
[19]
  Potency: inactive
[20]
  Potency: inactive
[12]
  Potency: inactive
[16]
  Potency: inactive

## CC(C)=CCC/C(C)=C/C=N/O
[1]
  outcome: inactive
[2]
  Potency: inactive
[3]
  outcome: inactive
[4]
  outcome: inactive
[5]
  outcome: inactive
[6]
  outcome: inactive
[7]
  outcome: inactive
[8]
  outcome: inactive
[9]
  Potency: inactive
[11]
  Potency: inactive
[12]
  Potency: inactive
[16]
  Potency: inactive

## CCC1=C(C)CN(C(=O)NCCc2ccc(S(=O)(=O)NC(=O)NC3CCC(C)CC3)cc2)C1=O (stereo unspecified)
[1]
  outcome: inactive
[2]
  Potency: inactive
[3]
  outcome: inactive
[4]
  outcome: inactive
[5]
  outcome: inactive
[6]
  outcome: inactive
[7]
  outcome: inactive
[8]
  outcome: inactive
[9]
  Potency: inactive
[10]
  Potency: inactive
[18]
  Potency: inactive
[19]
  Potency: inactive
[20]
  Potency: inactive
[12]
  Potency: inactive
[13]
  Potency: inactive
[15]
  outcome: inactive
[16]
  Potency: inactive
[17]
  Potency: inactive

## O=C(O)c1ccccc1[N+](=O)[O-]
[1]
  outcome: inactive
[2]
  Potency: inactive
[3]
  outcome: inactive
[4]
  outcome: inactive
[5]
  outcome: inactive
[6]
  outcome: inactive
[7]
  outcome: inactive
[8]
  outcome: inactive
[9]
  Potency: inactive
[10]
  Potency: inactive
[18]
  Potency: inactive
[19]
  Potency: inactive
[20]
  Potency: inactive
[12]
  Potency: inactive
[16]
  Potency: inactive

## CC1=CC(=C(c2ccc(N)cc2)c2ccc(N)cc2)C=CC1=N
[1]
  outcome: inactive
[2]
  Potency: inactive
[3]
  outcome: inactive
[4]
  outcome: inactive
[5]
  outcome: inactive
[6]
  outcome: inactive
[7]
  outcome: inactive
[8]
  outcome: inactive
[9]
  activation: -0.66% [at 6.9 µM]
[11]
  Potency: inactive
[18]
  Potency: 5.31 µM (active)
[19]
  Potency: 5.96 µM (active) and 3.1 µM (active)
[20]
  Potency: 5.96 µM (active)
